Measured values published in PubChem BioAssay.
For some assays here: Results with a measured potency or affinity are listed apart. Results filed as inconclusive are left out. Active and inactive are the calls of the source.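 How the source made its calls, unless noted: active means falling signal with fitted half-maximal potency no higher than twice the top valid tested dose; inconclusive means poor fit quality, or flat fit spanning -70% to -30%; inactive means potency over limit, rising signal, or flat fit inside 30%.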

Key:
[1] = binders of probe aFSTL3 on microarray, primary screen, stem cell growth factor project, biochemical, small-molecule microarray, fluorescence 635/667 (AID 1064); conditions: higher = more signal;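 further: measures binding of the biotinylated anti-FSTL3 antibody to printed compounds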
[2] = binders from COS7 lysate, DM2A8 probe, primary screen, torsin A project, cell lysate, small-molecule microarray, fluorescence 635/667 (AID 1065); conditions: higher = more signal, COS7 lysate expressing mutant human TOR1A
[3] = binders of probe aFGF2 on microarray, primary screen, stem cell growth factor project, biochemical, small-molecule microarray, fluorescence 635/667 (AID 1067); conditions: higher = more signal;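 further: measures binding of biotinylated aFGF2 protein to printed compounds on slides; z-score merges feature fluorescence and signal-to-noise across triplicate slides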
[4] = binders of probe aFGF10 on microarray, primary screen, stem cell growth factor project, biochemical, small-molecule microarray, fluorescence 635/667 (AID 1071); conditions: higher = more signal;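 further: score merges 667 nm spot intensity and signal to noise from triplicate slides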
[5] = biological target: Neurogenic locus notch homolog protein 2 (Homo sapiens) (UniProt Q04721); assay: Notch2 binders on small-molecule microarrays, primary screen, biochemical, small-molecule microarray, 635 nm fluorescence, stem cell growth factors (AID 1073); conditions: Notch2 binding, higher = more signal
Neurogenic locus notch homolog protein 2 (Homo sapiens), sequence (Q04721 whole entry, looked up, canonical isoform): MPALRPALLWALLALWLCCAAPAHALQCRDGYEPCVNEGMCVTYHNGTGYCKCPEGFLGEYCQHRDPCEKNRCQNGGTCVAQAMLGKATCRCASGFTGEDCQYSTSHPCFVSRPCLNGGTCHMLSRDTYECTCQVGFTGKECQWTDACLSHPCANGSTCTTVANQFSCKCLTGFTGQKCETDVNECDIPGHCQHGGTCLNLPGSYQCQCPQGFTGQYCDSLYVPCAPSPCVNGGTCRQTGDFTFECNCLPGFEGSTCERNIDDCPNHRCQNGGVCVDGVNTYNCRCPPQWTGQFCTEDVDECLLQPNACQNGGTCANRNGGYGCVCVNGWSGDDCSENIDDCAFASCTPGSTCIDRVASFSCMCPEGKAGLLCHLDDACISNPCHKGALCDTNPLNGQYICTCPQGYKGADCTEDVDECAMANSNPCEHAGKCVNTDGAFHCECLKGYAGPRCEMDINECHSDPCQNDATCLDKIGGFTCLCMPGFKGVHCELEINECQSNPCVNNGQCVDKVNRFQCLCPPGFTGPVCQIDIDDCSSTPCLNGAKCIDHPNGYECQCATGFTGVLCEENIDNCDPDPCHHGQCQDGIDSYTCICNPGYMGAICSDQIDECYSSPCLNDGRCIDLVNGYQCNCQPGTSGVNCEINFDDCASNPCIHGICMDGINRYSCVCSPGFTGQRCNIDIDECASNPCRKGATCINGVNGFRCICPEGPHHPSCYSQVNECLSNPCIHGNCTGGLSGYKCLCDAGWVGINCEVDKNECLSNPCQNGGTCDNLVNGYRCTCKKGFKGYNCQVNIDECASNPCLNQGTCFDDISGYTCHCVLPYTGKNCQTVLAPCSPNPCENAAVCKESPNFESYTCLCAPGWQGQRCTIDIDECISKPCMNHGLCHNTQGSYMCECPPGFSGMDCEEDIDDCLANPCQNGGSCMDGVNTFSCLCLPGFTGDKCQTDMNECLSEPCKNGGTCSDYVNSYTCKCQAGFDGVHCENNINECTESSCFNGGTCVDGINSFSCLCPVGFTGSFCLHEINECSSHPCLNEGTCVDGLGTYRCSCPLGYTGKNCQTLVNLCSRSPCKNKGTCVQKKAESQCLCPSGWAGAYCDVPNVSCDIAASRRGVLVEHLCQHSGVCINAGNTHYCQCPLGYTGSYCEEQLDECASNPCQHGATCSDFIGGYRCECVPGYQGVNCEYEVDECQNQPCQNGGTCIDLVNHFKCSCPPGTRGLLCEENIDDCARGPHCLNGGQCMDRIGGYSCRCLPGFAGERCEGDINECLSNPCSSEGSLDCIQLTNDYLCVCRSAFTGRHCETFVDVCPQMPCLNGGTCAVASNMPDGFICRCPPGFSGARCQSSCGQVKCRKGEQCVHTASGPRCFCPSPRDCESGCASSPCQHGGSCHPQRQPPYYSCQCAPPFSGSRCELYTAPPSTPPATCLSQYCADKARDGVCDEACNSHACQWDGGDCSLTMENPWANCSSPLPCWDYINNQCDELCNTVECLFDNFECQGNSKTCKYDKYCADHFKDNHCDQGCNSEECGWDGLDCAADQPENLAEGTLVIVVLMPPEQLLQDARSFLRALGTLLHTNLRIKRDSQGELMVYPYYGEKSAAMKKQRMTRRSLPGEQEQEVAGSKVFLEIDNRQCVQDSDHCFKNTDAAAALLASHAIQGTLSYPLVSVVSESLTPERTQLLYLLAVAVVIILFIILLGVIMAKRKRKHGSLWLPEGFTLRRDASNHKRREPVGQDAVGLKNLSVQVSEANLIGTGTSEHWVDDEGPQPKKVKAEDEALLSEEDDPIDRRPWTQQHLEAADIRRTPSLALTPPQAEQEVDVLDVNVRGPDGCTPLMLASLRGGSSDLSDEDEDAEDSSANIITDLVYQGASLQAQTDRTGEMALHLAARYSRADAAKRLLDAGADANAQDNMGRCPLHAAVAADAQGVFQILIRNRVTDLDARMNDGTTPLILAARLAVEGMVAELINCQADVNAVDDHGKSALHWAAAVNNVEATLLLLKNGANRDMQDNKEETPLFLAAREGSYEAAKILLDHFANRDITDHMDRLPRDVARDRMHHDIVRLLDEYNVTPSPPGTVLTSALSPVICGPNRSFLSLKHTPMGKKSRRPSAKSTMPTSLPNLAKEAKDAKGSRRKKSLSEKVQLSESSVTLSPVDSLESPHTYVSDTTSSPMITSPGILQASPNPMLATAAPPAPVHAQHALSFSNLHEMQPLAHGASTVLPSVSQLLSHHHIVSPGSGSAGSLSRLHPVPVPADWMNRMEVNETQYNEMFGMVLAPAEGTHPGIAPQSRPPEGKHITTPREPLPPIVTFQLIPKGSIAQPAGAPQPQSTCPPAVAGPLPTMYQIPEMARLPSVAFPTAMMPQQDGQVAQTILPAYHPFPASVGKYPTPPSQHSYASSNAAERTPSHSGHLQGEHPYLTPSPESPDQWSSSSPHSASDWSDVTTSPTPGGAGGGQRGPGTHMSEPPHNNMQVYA

[6] = biological target: Pro-neuregulin-1, membrane-bound isoform (Homo sapiens) (UniProt Q02297); assay: NRG1 binders on small-molecule microarrays, primary screen, psychiatric disease protein project, biochemical, small-molecule microarray, fluorescence 635/667 (AID 1075); conditions: NRG1 binding, 635 nm fluorescence, higher = more signal;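 further: score combines 667 nm spot fluorescence with signal to noise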
Pro-neuregulin-1, membrane-bound isoform (Homo sapiens), sequence (Q02297 whole entry, looked up, the tested form may be a part, canonical isoform): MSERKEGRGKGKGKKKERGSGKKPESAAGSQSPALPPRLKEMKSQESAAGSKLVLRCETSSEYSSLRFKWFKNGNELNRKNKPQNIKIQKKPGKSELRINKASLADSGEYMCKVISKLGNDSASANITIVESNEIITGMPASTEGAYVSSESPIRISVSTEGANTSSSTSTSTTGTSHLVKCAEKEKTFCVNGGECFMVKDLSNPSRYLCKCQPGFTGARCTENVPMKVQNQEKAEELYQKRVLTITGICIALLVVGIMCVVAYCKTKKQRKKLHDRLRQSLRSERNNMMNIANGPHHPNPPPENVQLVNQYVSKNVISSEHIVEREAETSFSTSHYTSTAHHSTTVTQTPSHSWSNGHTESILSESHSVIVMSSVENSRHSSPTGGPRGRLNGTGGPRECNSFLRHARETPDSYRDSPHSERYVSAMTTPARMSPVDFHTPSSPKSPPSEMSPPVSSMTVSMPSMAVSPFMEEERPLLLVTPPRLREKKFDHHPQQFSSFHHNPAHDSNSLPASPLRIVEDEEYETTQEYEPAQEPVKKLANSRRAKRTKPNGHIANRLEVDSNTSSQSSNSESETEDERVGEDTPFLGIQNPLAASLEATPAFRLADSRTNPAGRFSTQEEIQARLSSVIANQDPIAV

[7] = test system: Neuregulin-1 EGF-like domain; assay: binders of neuregulin-1 EGF-like domain, primary screen, biochemical, small-molecule microarray, 635 nm fluorescence (AID 1081); conditions: small-molecule microarray binding, higher = more signal;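 further: binding of the protein to compounds printed on small-molecule microarray slides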
[8] = FRG1 promoter luciferase signal modulators, primary screen, FRG1 inhibition for FSHD, cell-based, C2C12 myotubes, firefly/Renilla luciferase, luminescence (AID 1084); conditions: higher = more signal, called active from +8 up or from −8 down
[9] = binders of probe aFST on microarray, primary screen, stem cell growth factor project, biochemical, small-molecule microarray, fluorescence 635/667 (AID 1086); conditions: higher = more signal;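 further: score merges 667 nm fluorescence with signal-to-noise of each printed compound spot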
[10] = binders of probe aHhip on microarray, primary screen, stem cell growth factor project, biochemical, small-molecule microarray, fluorescence 635/667 (AID 1087); conditions: higher = more signal;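 further: score merges spot fluorescence at 667nm with spot signal to noise ratio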
[11] = test system: PRMT1 (protein arginine N-methyltransferase 1); assay: PRMT1 binders on small-molecule microarrays, primary screen, biochemical, small-molecule microarray, 635 nm fluorescence (AID 1088); conditions: small-molecule microarray binding, higher = more signal;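 further: binding of Prmt1 protein to compounds spotted on small-molecule microarray slides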
[12] = yeast growth modulation, basal conditions, primary screen, YJM789 clinical isolate, OD600, 24 h (AID 1089);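 further: growth of clinical yeast isolate S. cerevisiae YJM 789 seeded 1000 cells per well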; conditions: S. cerevisiae YJM789 growth, higher = more signal, called active from +8 up or from −8 down
[13] = fission yeast growth modulation, primary screen, strain 972, OD600, 24 h, no modulator (AID 1090);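 further: basal condition with compound alone and no growth modifier present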; conditions: S. pombe 972 growth, higher = more signal, called active from +8 up or from −8 down
[14] = S. cerevisiae growth modulation with rapamycin, primary screen, strain BY4716, OD600, 96 h (AID 1091); conditions: higher = more signal, called active from +8 up or from −8 down
[15] = biological target: Torsin-1A-interacting protein 2 (Homo sapiens) (UniProt Q8NFQ8); assay: LULL1 binders on small-molecule microarray, primary screen, cell lysate, human LULL1 lysate, 635/667 nm fluorescence (AID 1092); conditions: hLULL1 lysate binding, 635 nm fluorescence, higher = more signal;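 further: probe is lysate of COS7 cells overexpressing human LULL1; score merges per-feature 667 nm fluorescence with signal-to-noise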
Torsin-1A-interacting protein 2 (Homo sapiens), sequence (Q8NFQ8 whole entry, looked up): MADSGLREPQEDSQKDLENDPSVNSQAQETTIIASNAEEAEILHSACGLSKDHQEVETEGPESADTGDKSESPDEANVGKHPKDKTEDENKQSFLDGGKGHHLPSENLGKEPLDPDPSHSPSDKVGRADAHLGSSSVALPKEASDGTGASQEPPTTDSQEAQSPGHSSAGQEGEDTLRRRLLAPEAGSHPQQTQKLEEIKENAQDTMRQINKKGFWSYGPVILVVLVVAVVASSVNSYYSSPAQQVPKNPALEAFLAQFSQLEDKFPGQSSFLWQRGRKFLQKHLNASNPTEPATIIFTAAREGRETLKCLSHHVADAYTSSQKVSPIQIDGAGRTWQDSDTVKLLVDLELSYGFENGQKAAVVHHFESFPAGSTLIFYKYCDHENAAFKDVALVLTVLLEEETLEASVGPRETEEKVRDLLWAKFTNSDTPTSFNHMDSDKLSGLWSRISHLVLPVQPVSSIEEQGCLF

[16] = E. coli growth modulation, two-sided OD650, primary screen, E. coli filamentation project, strain DRC41, 24 h (AID 1093); conditions: OD650, 24 h, higher = more signal, called active from +8 up or from −8 down;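 further: MC1000 strain lacking acrAB efflux and sulA so SOS filamentation is blocked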
[17] = Cryptococcus neoformans growth inhibition, dose response, Alamar Blue, cherry-picks (AID 686998)
[18] = inducers of Cryptococcus neoformans cell lysis, dose response, AK release luminescence, cherry-picks (AID 687000;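 active means fitted dose curve reaches 40% lysis signal rise at or below the highest valid concentration tested for that sample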;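 further: luminescent detection of adenylate kinase leaking from lysed yeast; 0% = median neutral control signal and 100% = double that signal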)
[19] = HepG2 cell cytotoxicity, dose response, cytotoxicity control, cherry-picks, set 2 (AID 687002;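 active means a dose-response fit showing signal loss, with half-maximal concentration no higher than twice the top tested dose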)

Row | Structure (SMILES) | composite z-score [1] | composite z-score [2] | composite z-score [3] | composite z-score [4] | composite z-score [5] | composite z-score [6] | composite z-score [7] | z-score [8] | composite z-score [9] | composite z-score [10] | composite z-score [11] | z-score [12] | z-score [13] | z-score [14] | composite z-score [15] | z-score [16] | outcome [17] | outcome [18] | outcome [19]
1 | COC(=O)c1c(CC[C@@H](CO)NC(=O)Nc2ccc(OC)cc2)oc(C(=O)Cc2ccccc2)c1C(=O)OC | -0.211 | 0.469 | -0.0924 | 0.411 | 0.704 | 0.191 | 1.03 | -0.814 (inactive) | -0.0409 | -0.0672 | 0.477 | 1.54 (inactive) | -1.21 (inactive) | 2.23 (inactive) | 0.478 | 1.85 (inactive) | – | – | –
2 | COCCOC(=O)N1C(=O)[C@@]2(c3ccccc31)[C@H](C(=O)Nc1nc3ccccc3s1)[C@H]1C(=O)O[C@H](c3ccccc3)[C@H](c3ccccc3)N1[C@@H]2c1ccc(O)cc1 | 0.0605 | 0.202 | 0.074 | 0.823 | 1.44 | 0.57 | 1.28 | 2.8 (inactive) | 0.442 | 0.0302 | 1.53 | 3.43 (inactive) | 1.8 (inactive) | 8.35 (active) | 1.76 | 2.9 (inactive) | – | – | –
3 | CN(C[C@H]1N[C@@H](CO)[C@H]1c1ccc(-c2cccc(F)c2)cc1)S(C)(=O)=O | – | – | – | – | – | – | – | – | – | – | – | – | – | – | – | – | inactive | inactive | –
4 | CCC(=O)N(C)C[C@H]1Oc2cc(-c3ccccc3)ccc2S(=O)(=O)N([C@H](C)CO)C[C@H]1C | – | – | – | – | – | – | – | – | – | – | – | – | – | – | – | – | inactive | inactive | inactive
5 | CC(C)C(CO)N1C(=O)[C@@H]2C3C(=O)OCCC/C=C\[C@H]3OC23C=CCN(C(C)C)C(=O)[C@@H]13 (stereo not given in full) | 0.303 | 0.716 | -0.116 | -0.836 | -1.43 | 2.17 | 0.784 | 0.366 (inactive) | -0.381 | -0.0994 | 0.613 | -1.1 (inactive) | -1.55 (inactive) | -1.1 (inactive) | 2.65 | 2.41 (inactive) | – | – | –
6 | [N-]=[N+]=Nc1ccccc1[C@H]1OC(c2ccc(OCCCO)cc2)=N[C@@]1(Cc1ccccc1)C(N)=O | 1.28 | 1.6 | 0.317 | 0.988 | 1.42 | 1.14 | 1.13 | -0.191 (inactive) | 1.42 | 0.0053 | 1.55 | 2.87 (inactive) | -1.11 (inactive) | -0.321 (inactive) | 2.62 | 1.6 (inactive) | – | – | –
7 | C[C@H](CO)N1C[C@H](C)[C@@H](CN(C)Cc2ccncc2)Oc2ccc(NC(=O)CCC(F)(F)F)cc2C1=O | – | – | – | – | – | – | – | – | – | – | – | – | – | – | – | – | inactive | inactive | inactive
8 | COCCOC(=O)N1C(=O)[C@@]2(c3cc(C#CC4(O)CCCCCC4)ccc31)[C@H](C(=O)NC[C@H](O)c1ccccc1)[C@H]1C(=O)O[C@H](c3ccccc3)[C@H](c3ccccc3)N1[C@@H]2c1ccccc1OCCO | -0.0213 | 0.621 | -0.0628 | 0.695 | 1.03 | 1.29 | 1.23 | 0.153 (inactive) | 0.627 | 0.0044 | 1.55 | 2.64 (inactive) | 0.623 (inactive) | 6.84 (inactive) | 2.69 | 1.97 (inactive) | – | – | –
9 | COCCCNC(=O)[C@@]1(Cc2ccccc2)N=C(c2ccc(OCCCO)cc2)O[C@H]1c1ccccc1N=[N+]=[N-] | 1.38 | 0.768 | 0.269 | 0.727 | 1.14 | 0.276 | 1.13 | -1.37 (inactive) | 0.836 | -0.121 | 0.85 | 0.448 (inactive) | -0.051 (inactive) | 2.71 (inactive) | 2.47 | 1.59 (inactive) | – | – | –
10 | C=CCNC(=O)[C@@H]1[C@H]2C(=O)O[C@H](c3ccccc3)[C@H](c3ccccc3)N2[C@H](c2ccc(O)cc2)[C@@]12C(=O)Nc1ccccc12 | -0.156 | 0.654 | -0.0521 | 0.0546 | -0.554 | 1.31 | 0.574 | 0.674 (inactive) | -0.0542 | -0.251 | 1.45 | 0.455 (inactive) | -1.32 (inactive) | 1.89 (inactive) | 2.8 | 2.14 (inactive) | – | – | –
11 | COc1ccc([Si](C)(C)[C@H]2[C@H](CC(=O)N(CCO)Cc3ccccc3)O[C@@]3(C(=O)N(Cc4ccc(N5CCOC5=O)cc4)c4ccccc43)[C@@H]2C)cc1 | 0.0147 | 0.285 | -0.105 | 0.202 | 0.135 | 0.869 | 1.01 | -2.95 (inactive) | -0.158 | -0.0618 | 0.92 | 0.473 (inactive) | 0.273 (inactive) | 3.26 (inactive) | 1.98 | 1.46 (inactive) | – | – | –
12 | C[C@@H]1CN([C@@H](C)CO)C(=O)c2cccc(NS(C)(=O)=O)c2O[C@@H]1CN(C)C(=O)Nc1ccc2c(c1)OCO2 | – | – | – | – | – | – | – | – | – | – | – | – | – | – | – | – | inactive | inactive | inactive
13 | CC(C)C[C@@H]1NC(=O)[C@@]23C(=O)N[C@@H](Cc4ccccc4)C2[C@H](C)[C@@]2(C)O[C@H]2C3/C=C/C/C=C\CNC(=O)[C@H](Cc2ccccc2)NC1=O (stereo not given in full) | -0.215 | -0.215 | -0.101 | -0.0045 | 0.245 | 0.974 | 0.897 | 0.259 (inactive) | 0.0017 | 0.03 | 0.911 | -0.664 (inactive) | -19.9 (active) | -0.602 (inactive) | 0.574 | 2.08 (inactive) | – | – | –
